FECH inh = inhibitors of human ferrochelatase, primary screen, biochemical, purified FECH, Ni-mesoporphyrin absorbance; Ferrochelatase, mitochondrial (Homo sapiens), P22830; Ni-mesoporphyrin absorbance 550 nm; calls only at 10 µM (by protocol); 3.3% of 20,000 active;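 active = enzyme reaction rate more than 3 SD below the solvent-only control wells on the same plate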;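 also: lower slope than DMSO wells means FECH inhibition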
Target sequence (P22830 whole entry, looked up): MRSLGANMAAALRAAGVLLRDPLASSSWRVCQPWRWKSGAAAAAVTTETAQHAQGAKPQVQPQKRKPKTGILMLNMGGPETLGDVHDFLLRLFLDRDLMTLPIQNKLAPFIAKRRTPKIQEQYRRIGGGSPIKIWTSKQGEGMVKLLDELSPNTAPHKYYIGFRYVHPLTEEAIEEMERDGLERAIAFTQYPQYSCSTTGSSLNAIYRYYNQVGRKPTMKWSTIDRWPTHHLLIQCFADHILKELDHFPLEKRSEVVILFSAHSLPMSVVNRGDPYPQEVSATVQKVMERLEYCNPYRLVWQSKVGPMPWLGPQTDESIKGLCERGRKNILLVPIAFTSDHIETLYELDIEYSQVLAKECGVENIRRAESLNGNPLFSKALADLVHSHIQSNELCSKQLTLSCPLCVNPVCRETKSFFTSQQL
Active calls of the source: *. Many of the other results were omitted from the sample, so hits are more common in it than they were.

What do the screens show for `COc1cc(OC)cc(C(=O)Nc2ccc(Cl)c(N3CCCS3(=O)=O)c2)c1`?
FECH inh: inactive

How did CCOc1ccc(C(=O)NCCNS(=O)(=O)c2ccc(Cl)cc2)o1 do in these assays?
FECH inh: inactive

Results for CC(=O)Nc1ccccc1NC(=O)CN(Cc1ccc2[nH]ccc2c1)C1CC1 ?
FECH inh: inactive

How did CCc1cnc(-c2cc(F)c3c(c2)CC(CN)O3)nc1 (stereo not given) do in these assays?
FECH inh: inactive

What do the screens show for `COc1cccc(CN(C)Cc2nc(C)no2)c1O`?
FECH inh: inactive

How did COc1cccc(-c2cc(N3CCN(S(=O)(=O)c4cnn(C(F)F)c4C)CC3)ncn2)c1 do in these assays?
FECH inh: inactive

What do the screens show for `O=C(CN1CCCN(Cc2ccccc2)S1(=O)=O)NCc1ccc(Cl)cc1`?
FECH inh: inactive

How did O=C1CNC(=O)N1Cc1nc(CCc2ccccc2)nn1-c1ccccn1 do in these assays?
FECH inh: inactive

How did CCN1CCN(C(=O)CN2c3ccc(Br)cc3-c3ccccc3S2(=O)=O)CC1 do in these assays?
FECH inh: inactive

How did CC(CCn1cccn1)NCc1n[nH]c2c1CCCCC2 (stereo not given) do in these assays?
FECH inh: inactive

What do the screens show for `COc1ccc(CN2CCN(C(=O)c3nc4ccccc4n(C)c3=O)CC2)c(OC)c1OC`?
FECH inh: active

Results for CCCc1c(C)nc2ncnn2c1Sc1ccc(NC(=O)c2ccccc2)cc1 ?
FECH inh: inactive

How did CCCCOc1ccc(CNC(=O)CN2C(=O)c3cccnc3Sc3ccccc32)cc1 do in these assays?
FECH inh: active

How did CCC(NC(=O)Cc1cn2ccsc2n1)c1nc(C)c(C)s1 (stereo not given) do in these assays?
FECH inh: inactive

Results for Cc1cccc(N2CCN(C(=O)Cn3c(=O)c4cnc(-c5ccccc5)nc4n(C)c3=O)CC2C)c1 (stereo not given) ?
FECH inh: inactive

Results for COc1ccc(NC(=O)CN2CCN(Cc3ccccc3C)S2(=O)=O)cc1Cl ?
FECH inh: inactive

What do the screens show for `CCN(Cc1ccccc1Cl)C(=O)CCNC(=O)c1ccccc1F`?
FECH inh: inactive

What do the screens show for `CCC(=O)Nc1ccccc1-c1nnc(SC(CC)C(=O)Nc2ccc(C(C)=O)cc2)[nH]c1=O` (stereo not given)?
FECH inh: inactive

Results for O=C(NCCN1CCCOC1=O)C1CCN(Cc2ccco2)CC1 ?
FECH inh: inactive

What do the screens show for `CCCc1cc(=O)n2[nH]c(CNc3ccc(C)c(C)c3)nc2n1`?
FECH inh: active

What do the screens show for `CC(C)CC(=O)C(=O)NCC1CCN(c2cnn(C)c(=O)c2)C1` (stereo not given)?
FECH inh: inactive

What do the screens show for `CCC(=O)Nc1ccccc1-c1nnc(SC(C)C(=O)Nc2ccc(Cl)cc2)[nH]c1=O` (stereo not given)?
FECH inh: inactive

How did Cc1ccc(NC(=O)CN2CCN(Cc3ccccc3C)S2(=O)=O)c(C)c1 do in these assays?
FECH inh: active

What do the screens show for `CC1CCC(NC(=O)C2CCN(c3ncnc4c3nc3n4CCCCC3)CC2)CC1` (stereo not given)?
FECH inh: inactive

What do the screens show for `Cc1ccc(NC(=O)CN2C(=O)CN(C)C(=O)c3ccccc32)cc1`?
FECH inh: inactive

How did O=C(C1=Cc2ccccc2OC=C1)N1CC(c2cccnc2)C1 do in these assays?
FECH inh: inactive

How did Cn1c(=O)c(C(=O)NCc2ccc3c(c2)OCO3)nc2ccccc21 do in these assays?
FECH inh: inactive

Results for Cc1ccc(NCc2cc(=O)n3[nH]c(NCc4ccccc4)nc3n2)c(C)c1 ?
FECH inh: inactive

How did Cc1cccc2oc(CNC(=O)C(c3cccc(F)c3)N(C)C)nc12 (stereo not given) do in these assays?
FECH inh: inactive

Results for Cc1ccc(-c2nc(C)cc(OCC(=O)Nc3ccc(C)c(F)c3)n2)cc1 ?
FECH inh: active

What do the screens show for `CC(C)N1CCn2nc(C(=O)NCc3ccccc3-n3ccnc3)cc2C1`?
FECH inh: inactive

Results for CC(C)c1ccc(S(=O)(=O)NCc2nc3cccnc3n2Cc2ccccc2)cc1 ?
FECH inh: inactive

Results for COc1ccc(NC(=O)Nc2ccc(Sc3cc(C)nc4ncnn34)cc2)cc1OC ?
FECH inh: inactive

How did CCC(CC)n1nc(C)cc1NC(=O)C1(C)CC(C)=NO1 (stereo not given) do in these assays?
FECH inh: inactive

What do the screens show for `CCCc1cc(Sc2ccc(NC(=O)c3cccc(OC)c3)cc2)n2ncnc2n1`?
FECH inh: active

What do the screens show for `Cc1c(Cl)cccc1Nc1c(-c2ccc3c(c2)CCCC3)c(=O)c1=O`?
FECH inh: inactive

What do the screens show for `CCn1ncnc1C(C)NC1CC(C)(C)NC(C)(C)C1` (stereo not given)?
FECH inh: inactive

How did CCc1c(C)nc2ncnn2c1Sc1ccc(NC(=O)Nc2cc(OC)c(OC)c(OC)c2)cc1 do in these assays?
FECH inh: active

What do the screens show for `O=C(Nc1cccc(OCc2cc(=O)n3cc(Cl)ccc3n2)c1)c1ccco1`?
FECH inh: inactive

Results for Cc1cc(C)n(C2CCN(C(=O)c3cccc4ccnn34)C2)n1 (stereo not given) ?
FECH inh: inactive

Results for O=C1CC(=O)Nc2cc(S(=O)(=O)N3CCC(c4ccccc4)C3)ccc2N1 (stereo not given) ?
FECH inh: inactive

What do the screens show for `Cc1cccc(CN2CCCN(CC(=O)Nc3ccc(F)cc3)S2(=O)=O)c1`?
FECH inh: active

How did CCC(=O)Nc1ccccc1-c1nnc(SCC(=O)Nc2ccc(Cl)c(Cl)c2)[nH]c1=O do in these assays?
FECH inh: inactive

Results for CC(C)CCNC(=O)c1[nH]cnc1C(=O)NC(c1ccccc1)c1ccccc1 ?
FECH inh: inactive

How did Cc1oc(-c2ccccc2Cl)cc1C(=O)NCCN1CCNC1=O do in these assays?
FECH inh: inactive

What do the screens show for `Cc1ccc(CNC(=O)c2nc3ccccc3n(C)c2=O)cc1`?
FECH inh: active

What do the screens show for `Cc1ccc(-c2nc3cccnc3n2CCNS(=O)(=O)c2ccc(CC(C)C)cc2)cc1`?
FECH inh: inactive

What do the screens show for `Cc1ccc(NC(=O)CN2CCCN(Cc3cccc(F)c3)S2(=O)=O)cc1C`?
FECH inh: inactive

Results for CCCc1cc(Sc2ccc(NC(=O)c3ccc(OC)cc3)cc2)n2ncnc2n1 ?
FECH inh: inactive

What do the screens show for `Cc1cnc(CNC(=O)c2oc(COc3ccccc3)cc2C)cn1`?
FECH inh: inactive

What do the screens show for `CCN(CCO)c1nc(Nc2ccc(Cl)cc2)c2cnn(-c3ccccc3)c2n1`?
FECH inh: inactive

Results for CN1CCN(c2nc(Nc3ccc(Cl)cc3)c3cnn(-c4ccccc4)c3n2)CC1 ?
FECH inh: active

Results for Cc1ccccc1NCc1cc(=O)n2[nH]c(-c3ccc(C(C)(C)C)cc3)nc2n1 ?
FECH inh: active

Results for CCn1c(C2CCN(S(=O)(=O)c3ccc(C)c(C)c3)CC2)n[nH]c1=O ?
FECH inh: inactive

What do the screens show for `Cc1cc(NC(=O)c2cc(C(C)C)no2)ccc1NC(=O)C(C)(C)C`?
FECH inh: inactive

How did CN1CCN(c2nc(Nc3ccc(F)cc3)c3cnn(-c4ccccc4)c3n2)CC1 do in these assays?
FECH inh: inactive

Results for O=C1CCC(=O)N1c1nc2n(n1)C(c1ccc(F)cc1)C=C(c1ccccc1)N2 (stereo not given) ?
FECH inh: inactive
